Screening data as filed in PubChem.
In the library only some 8% were active in any assay of this set; here they are far more common.
MCF10A rerep – DNA re-replication induction in MCF 10a cells | Potency, µM (series often up to 46.1 µM), inactives show at the highest dose activity, positive = re-replication, hits mostly activators | actives 2.9% (n = 350,000) | MCF 10A DNA re-replication, Hoechst nuclear intensity, 48 h | AID 624296; also: % of control where 0% means no effect; nearly all actives have a fitted effect of over 50% in size
KB-V1 MDR tox – kills drug-selected multidrug resistant KB-V1 cells | KB-V1 MDR cells viability, CellTiter-Glo, 72 h | Potency, µM (titrated, usually from 46.1 µM), usual class: cytotoxic | actives 3.4% (n = 400,000); also: % is scaled to controls: 0 for no effect and ±100 for the full control effect; nearly all actives have a fitted effect of over 60% in size
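Potencies derive from concentration-effect curves fitted to normalized luminescence (CellTiter-Glo) of KB-V1 cells treated for 72 h at 37 degrees C in phenol-red-free DMEM containing 10% FBS.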
HT1080-NT tox – kills 2HG-producing HT-1080-NT fibrosarcoma cells; HT-1080-NT fibrosarcoma viability, CellTiter-Glo ATP luminescence, 48 h; Potency, µM (titrated, usually from 46.1 µM), for inactives: top-dose activity, negative = less viability, actives largely listed as cytotoxic; actives 1.6% (n = 360,000); AID 686970;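 also: NT is the 2HG producing partner of a matched IDH1 knockdown line; 0% = DMSO-treated cells and -100% = media-only wells without cells; nearly all actives have a fitted effect of over 55% in size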
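Luminescent CellTiter-Glo readout after 48 hours of compound exposure at 37 degrees C defined viability of HT-1080-NT cells. Activity was normalized to DMSO wells and cell-free media wells; concentration-response curves were fitted and assigned curve classes.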
SW480 rerep – inducers of DNA re-replication in SW480 colon cancer cells; SW480 DNA re-replication, Hoechst DNA content imaging, 48 h; Potency, µM (doses to about 46.1 µM), inactives show top-dose re-replication activation, hits mostly activators; actives 1.8% (n = 340,000); also: % of control where 0% means no effect; nearly all actives have a fitted effect of over 55% in size
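SW480 cells exposed to compounds for 48 hr at 37 C, 5% CO2, then Hoechst-stained 40 min. Nuclear DNA content imaged by fluorescence scanning (405 nm excitation, 500-530 nm emission); re-replication scored as increased high-intensity nuclei.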
HT1080 IDH1KD tx – kills HT-1080 cells with IDH1 knockdown; HT-1080 IDH1 knockdown viability, ATP luminescence, 48 h; actives 2% (n = 360,000); Potency, µM (titrated, usually from 46.1 µM), inactives show top-dose activity, negative = toxicity, usual class: cytotoxic;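 also: 0% = DMSO wells and -100% = cell-free medium wells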
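% activity derives from luminescence (CellTiter-Glo), normalised to DMSO and no-cell wells. HT-1080-IDH1KD cells, 750/well, had 48 h compound exposure at 37 °C.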
KB-3-1 cytotox – KB-3-1 parental cell cytotoxicity. KB-3-1 viability, CellTiter-Glo ATP luminescence, 72 h. AID 1347075. actives 1.4% (n = 400,000). Potency, µM (series often up to 46.1 µM), hits mostly cytotoxic; also: % is scaled to controls: 0 for no effect and ±100 for the full control effect; nearly all actives have a fitted effect of over 60% in size
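72 h, 37 °C compound treatment of KB-3-1 parental cells; CellTiter-Glo added, 10 min, luminescence read. Data corrected against DMSO-only plates and normalized before curve fitting.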
* = called active by the depositor; i = inactive; ? = inconclusive; . = no result given. Calls follow the shape of the dose curve; as a rule, active = well fitted curve in the direction sought with a large enough effect; inconclusive = small, poorly fitted or top-dose-only effect, or another doubt; inactive = no such curve, though single readings can be large; an effect the other way counts as inactive or inconclusive. Potency is read from the fitted curve at half-maximal effect.

SMILES	MCF10A rerep	KB-V1 MDR tox	HT1080-NT tox	SW480 rerep	HT1080 IDH1KD tx	KB-3-1 cytotox
CC(O)(CS(=O)(=O)Cc1ccccc1)C(=O)Nc1ccc(C(F)(F)F)cc1 (centres undefined)	19.6%	20.6µM*	-8.9%	-8.0%	?	i
CCC[C@@H](CN1CCC[C@H]1CN1C(N)=NC[C@@H]1Cc1ccccc1)N1C[C@@H](Cc2ccccc2)N(CCCC2CCCC2)C1=N	-10.8%	i	4.9%	-7.5%	8.7%	i
COc1cccc(-c2nc(CSCC(=O)N3CCc4ccccc43)c(C)o2)c1	11.3%	10.3µM*	-0.4%	0.3%	11.8%	?
COCCCCOc1cc2nc(N3CCCN(C)CC3)nc(NC3CCN(C)CC3)c2cc1OC	.	.	-15.3%	.	8.5%	.
Nc1c(N(CCC2=CCCCC2)C(=O)COc2ccc(F)cc2)c(=O)[nH]c(=O)n1Cc1ccccc1	16.4µM*	i	?	-8.6%	?	?
N#Cc1nc(-c2ccc(OCc3ccccc3Cl)cc2)oc1N1CCC(C(N)=O)CC1	.	?	.	.	.	i
COc1ccc(CNC(=O)CCC2N=C3c4ccccc4N=C(SCc4cccc(F)c4)N3C2=O)cc1 (centres undefined)	.	i	.	.	.	i
Cc1cc(C)c(C#N)c(SCC(=O)C2CC2)n1	?	i	-8.2%	20.6µM*	10.7%	i
CCCCCCCCCC(=O)N/N=C(\C)c1cccnc1	?	i	-1.2%	-0.3%	-14.2%	i
COCn1cnc(-c2ccccc2)c1-c1ccccc1	14.5%	i	2.4%	-4.8%	-0.5%	i
CCCNC(=O)c1noc2c1CCc1cc(OC)ccc1-2	4.9%	i	4.9%	0.5%	1.6%	i
Cc1ccccc1OCC(=O)NCC(=O)OCc1ccc2ccccc2c1	.	i	.	.	.	i
Cc1ccc(CNC(=O)c2cc3sccc3n2Cc2ccc(Cl)cc2)cc1	.	i	.	.	.	i
C[C@@]12CCC3[C@@](CC[C@@H]4[C@](C)(C(=O)O)CCC[C@@]34C)(C[C@H]1O)C2 (some centres undefined)	-3.4%	i	1.9%	-12.6%	0.0%	i
O=C(NCC1CCCO1)c1nn2c(C(F)(F)F)cc(-c3cc(Br)cs3)nc2c1Br (centres undefined)	14.6µM*	i	17.3%	5.8µM*	5.2%	i
COc1ccc(N(C(=O)c2cccc(C)c2)S(=O)(=O)c2ccc(C)cc2)cc1	.	i	.	.	.	?
Cc1ccc(C)c(NC(=O)CN(C)C(=O)CSCc2c(C)noc2C)c1	0.7%	i	6.4%	0.4%	-21.9%	i
O=C(Nc1ccc(C(F)(F)F)cc1)c1cccnc1N1CCOCC1	32.1%	16.4µM*	-7.4%	5.9%	?	i
COc1cc(C=C(C(C)=O)C(C)=O)ccc1O	?	i	-0.4%	0.5%	-2.0%	i
C/C(CC1CC(C)OC1=O)=N\NC(N)=S (centres undefined)	-5.0%	i	2.8%	?	2.5%	i
O=C1CCN(CCc2ccccc2)CCN1[C@H](CSc1ccc(Br)cc1)Cc1ccccc1	?	i	-12.6%	0.3%	-9.1%	?
Cc1ccc(CNC(=O)c2cccn2-c2nnc(N3CCCCC3)s2)cc1	.	i	.	.	.	i
O=C(O[C@H]1[C@H](Cc2ccccc2)NS(=O)(=O)[C@H]2C[C@@H]3C=C[C@]12O3)c1ccccc1Br	.	i	.	.	.	i
CN(C)c1ccc(CCC2C=Cc3ccccc32)cc1 (centres undefined)	.	i	.	.	.	i
CCOC(=O)Cc1cc(C(=O)Nc2ccc(Br)cc2)sc1-c1ccc(C)cc1	.	i	.	.	.	i
SMILES	MCF10A rerep	KB-V1 MDR tox	HT1080-NT tox	SW480 rerep	HT1080 IDH1KD tx	KB-3-1 cytotox
COc1ccc(NC(=O)c2cccc(S(=O)(=O)N3CCOCC3)c2)cc1	10.9%	?	-6.7%	-18.9%	-7.7%	i
Cc1c(OCC(=O)N(C)c2ccccc2)ccc2c3c(c(=O)oc12)CCC3	10.7%	9.2µM*	-4.3%	0.4%	-6.5%	i
C/C(=N\NC(=O)COc1ccccc1-c1ccccc1)c1cccnc1	12.6%	?	-13.4%	0.2%	-11.4%	i
Cn1nc(-c2ccccc2)c(CO)c1Oc1ccc(F)cc1	20.6µM*	i	4.2%	-1.0%	3.9%	i
CN(C)c1cc[n+](Cc2c(Cl)cccc2Cl)cc1	?	i	-19.5%	11.6%	?	7.31µM*
CCOc1ccc(C(C)NC(=O)Cc2ccccc2)cc1OCC (centres undefined)	-5.7%	i	20.2%	14.6µM*	12.8%	?
Fc1ccc(-c2nc(Nc3cccc(C(F)(F)F)c3)nc3c2COc2ccccc2-3)cc1	.	i	.	.	.	i
CC(C)OP(=O)(OC(C)C)C(NC(=O)c1ccc(Br)cc1)c1ccccc1 (centres undefined)	?	3.66µM*	20µM*	?	?	?
Cc1cccc(/C=N\NC(=O)c2ccc(Cl)cc2)c1O	13.0%	?	?	?	3.26µM*	?
COc1cccc(CN2CCN(c3cccc(C(F)(F)F)c3)CC2)c1OC	?	20.6µM*	2.8%	14.9%	-4.3%	i
Oc1ccc(-c2n[nH]c(C(F)(F)F)c2-c2ccccc2)c(O)c1	?	?	-20.4%	-0.5%	10.3µM*	?
Cc1ccc(S(=O)(=O)N/N=C/c2ccc(O)c(O)c2)cc1[N+](=O)[O-]	-0.6%	?	-9.9%	20.6µM*	-1.9%	i
O=C(COc1ccccc1CNCc1ccccc1)Nc1ccccc1	-13.2%	i	?	2.0%	11.2µM*	i
CC(=O)Nc1ccc(NS(=O)(=O)c2c(C(=O)N3CCCCCC3)c(C)n(C)c2C)cc1	.	i	.	.	.	i
CCCCn1c(NC(=O)c2ccc(Br)o2)c(S(=O)(=O)c2ccccc2)c2nc3ccccc3nc21	17.8µM*	?	7.4%	?	-20.2%	?
CCOC(=O)Nc1ccc2c(c1)N(C(=O)CN(CC)CC)c1ccccc1CC2	-3.0%	i	-11.3%	?	-8.5%	i
Nc1ccc(N2CCN(c3ccc(Cl)c(Cl)c3)CC2)cc1	?	18.4µM*	-10.4%	-10.0%	-6.4%	20.6µM*
Cc1c(Cl)ccc2c1NC(=O)[C@]21N[C@@H](Cc2ccccc2)[C@H]2C(=O)N(c3ccc(F)cc3)C(=O)[C@H]21	2.9%	9.2µM*	-22.2%	13.2%	?	?
CC(C)C1C(=O)Nc2ccc(S(=O)(=O)NCCc3ccc(Cl)cc3)cc21 (centres undefined)	.	i	.	.	.	i
Cc1cccc(OCc2nc(CC(=O)Nc3ccc(Cl)cc3)cs2)c1	.	i	.	.	.	i
CCOc1ccc(OCCCC(=O)NNC(=O)c2ccncc2)cc1	-0.6%	i	4.4%	0.9%	9.7%	i
